Only some compounds are listed: those with a hit (about 4% of all), similar ones and a draw of the others.
TRHR PAM: TRH receptor (human) allosteric enhancement; P34981; TRHR cells, fluo-8 calcium fluorescence, EC20 TRH enhancement; enhancement, % at 2 µM; 360,000 compounds, 0.66% hits; AID 493056; in the data active = enhancement above about 30%
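TRHR-expressing cells loaded with fluo-8 calcium dye were read kinetically (ex 480/em 530) during compound addition, then stimulated with an EC20 of TRH (10 nM final). Enhancement of the Gq-mediated intracellular calcium response was scored.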
D1 ag: activates the human D1 dopamine receptor | HEK293 T-REx D1 cells, calcium flux, agonist mode | activation, % at 2 µM | 360,000 compounds, 1% hits | P21728
Target sequence (P21728 whole entry, looked up): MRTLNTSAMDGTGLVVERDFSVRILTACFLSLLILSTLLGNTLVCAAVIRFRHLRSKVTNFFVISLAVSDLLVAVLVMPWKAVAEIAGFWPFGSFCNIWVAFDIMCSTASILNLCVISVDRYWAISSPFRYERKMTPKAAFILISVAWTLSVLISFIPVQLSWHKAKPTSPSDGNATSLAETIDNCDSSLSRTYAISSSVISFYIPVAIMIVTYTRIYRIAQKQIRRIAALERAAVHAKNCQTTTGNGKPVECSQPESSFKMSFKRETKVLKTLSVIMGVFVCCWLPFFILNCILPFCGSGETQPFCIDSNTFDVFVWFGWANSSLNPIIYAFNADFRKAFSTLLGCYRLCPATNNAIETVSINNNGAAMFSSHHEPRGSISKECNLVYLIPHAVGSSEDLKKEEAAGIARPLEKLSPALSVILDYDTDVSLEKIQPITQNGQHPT
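Agonism was scored from calcium flux recorded over 180 s (1 read/s) after pintool compound addition, following a 10-cycle baseline. Cells were inducible force-coupled HEK293 TREx D1, plated overnight at 30 C and loaded with no-wash calcium dye.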
D1 antagonist: blocks dopamine activation of the human D1 receptor; P21728; HEK293 TREx D1 cells, calcium flux, dopamine EC80; stronger effect = lower value; activity change, negative = inhibition, % at 10 µM; 360,000 compounds, 3.2% hits; in the data active = activity change below about -30%
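Compound effects on dopamine-evoked calcium signalling were measured in tetracycline-induced HEK293 Trex D1 cells. Dopamine at EC80 followed a 180 s compound pre-read, and fluorescence was tracked kinetically for 180 s more.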
Glioma ERSR ind: induces the endoplasmic reticulum stress response in human glioma cells | 420,000 compounds, 0.02% hits | AID 602332 | U87-MG GRP78 promoter luciferase reporter, 16 h | Potency, µM, hits mostly activators; active = well fitted activation curve with a large enough effect; also: series mostly up to about 76 µM; nearly all actives have a fitted effect of over 35% in size
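ERSR induction read as luciferase luminescence (Bright-Glo, 10 min at room temperature) in stably transfected human U87-MG glioma cells exposed to compounds for 16 h, using GRP78 as sensor.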
TRHR agonist: TRH receptor (human) agonism | activation, % at 2 µM | TRHR cells, calcium flux fluo-8, FDSS agonist mode | P34981 | AID 493084 | 360,000 compounds, 0.18% hits
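Steps: seed TRHR cells overnight; add fluo-8 no-wash Ca dye, RT 30 min–1.5 h; record 10 s baseline; pin-transfer compounds; monitor fluorescence 1 cycle/s for the agonist window. Calcium increases flag candidate agonists.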
D1 PAM: enhances dopamine response at the human D1 receptor | P21728 | HEK293 TREx D1 cells, calcium flux, dopamine EC20 potentiation | potentiation, % at 10 µM | 360,000 compounds, 0.036% hits; in the data active = potentiation above about 30%
Each line names hits and unclear results; the compound was inactive in the other large screens. Rule as the data show it, unless noted: active = activation above about 30%; inactive = the rest.

CN(C)c1ccc(/C=C2\C=Cc3ccccc32)cc1Cl	none (no result: TRHR PAM, D1 ag, D1 antagonist, TRHR agonist, D1 PAM)
CC(C)[C@H](NC(=O)OCc1ccccc1)C(=O)OCC(=O)N1CCN(c2ccc(F)cc2)CC1	D1 antagonist -65
N#Cc1nc(COc2ccc(F)cc2)oc1N1CCC(Cc2ccccc2)CC1	D1 ag 48.3
O=C(Nc1ccc(Oc2cccc(C(F)(F)F)c2)nc1)c1ccco1	D1 antagonist -40.6
CC(C)Oc1ccccc1OCCCOc1cccc2cccnc12	D1 antagonist -48
c1ccc(-c2c(-c3ccccc3)n(Cc3ccco3)c3ncnc(NCCCn4ccnc4)c23)cc1	D1 ag 52
CCN(CC)CCNC(=O)c1c(C)[nH]c(/C=C2\C(=O)Nc3ccc(F)cc32)c1C	none (no result: TRHR PAM, D1 ag, D1 antagonist, TRHR agonist, D1 PAM)
Cc1nnc(SCc2nc(-c3ccc(Cl)cc3)no2)n1-c1ccc(F)cc1	D1 antagonist -33
O=C(CSc1nnc(COc2ccc(Cl)cc2)o1)N1CCCCC1	D1 antagonist -31
Cc1cc(Nc2ccccc2)c2c([N+](=O)[O-])cc(C)c(C)c2n1	TRHR PAM 39.1
Nc1nc(-c2ccccc2)nn1C(=O)c1ccco1	D1 antagonist -34.1
O=C(Nc1c2c(nn1-c1ccc(Cl)cc1)CS(=O)(=O)C2)c1ccc(Br)cc1	D1 antagonist -32
CC(=O)C1=C(C)NC(SCC(N)=O)=C(C#N)C1c1cccs1 (stereo unspecified)	none
CC1CCc2nc(NC(=O)CN3CCN(c4ccccc4)CC3)sc2C1 (stereo unspecified)	none
COc1ccc(C2/C=C\CN(C(=O)C3CCCCC3)C(C)C(=O)N2Cc2ccc(F)cc2)cc1 (stereo unspecified)	none (no result: TRHR PAM, D1 ag, D1 antagonist, TRHR agonist, D1 PAM)
CCOc1ccc2[nH]c(=O)c(CN(CCN3CCOCC3)Cc3nnnn3C(C)(C)CC)cc2c1	TRHR PAM 30
CCc1ccc(-n2nc(C)c3c(C(=O)Nc4cccc(C(F)(F)F)c4)cc(C)nc32)cc1	D1 antagonist -35
COc1cccc(-n2cc(C(=O)NCc3ccc(C)cc3)c3ccccc3c2=O)c1	none
COc1ccc2c(C)c(CC(=O)NCCc3ccccc3)c(=O)oc2c1OC	none
COC1C(O)COC1/C=C/c1ccccc1 (stereo unspecified)	none (no result: TRHR PAM, D1 ag, D1 antagonist, TRHR agonist, D1 PAM)
COc1ccc(-n2ncc(S(=O)(=O)c3ccccc3)c2-c2ccc(Cl)cc2)cc1	D1 antagonist -44.0
COc1ccccc1C(=O)N1CC(=O)Nc2ccc(C)cc2C1c1ccc(F)cc1 (stereo unspecified)	none
CN1/C(=C\P(=O)(N(C)C)N(C)C)C(C)(C)c2ccccc21	D1 antagonist -37
NC(=O)CC(NC(=O)Cc1cccc2ccccc12)c1ccc(NCc2ccc(F)cc2)c([N+](=O)[O-])c1 (stereo unspecified)	none
CCc1ccc2oc(C(=O)Nc3cccc(C(F)(F)F)c3)cc(=O)c2c1	TRHR PAM 45
CCCC(CCC)C(=O)Nc1cccc(-c2cn3c(n2)SCC3)c1	none
CC(=O)c1ccc(OCCCC(=O)NNC(=O)c2ccccn2)cc1	none
CC(C)N(Cc1nnc(-c2ccccc2Cl)o1)C(=O)COc1cccc(Cl)c1	none (no result: TRHR PAM, D1 ag, D1 antagonist, TRHR agonist, D1 PAM)
CCNc1nc(NCC)n2c(SCC(=O)Nc3ccc(F)cc3)nnc2n1	none
Cc1ccc(CN2CCC(CO)(CC3CCCCO3)CC2)o1 (stereo unspecified)	none
Cc1cc(OCC(=O)OCC(=O)NC2CCCCC2C)ccc1Cl (stereo unspecified)	D1 antagonist -32
Cc1ccc(CNC(=O)C(=O)NCC2OCCN2S(=O)(=O)c2ccc(C)cc2)cc1 (stereo unspecified)	none
CCN(CC)C(=O)C1CCN(C(=O)c2cnn(-c3ccccc3)c2-n2cccc2)CC1	none
CCOC(=O)c1c(C)c(C(=O)NCc2ccc(Cl)cc2)c(C)n1C	TRHR PAM 34.8
CCOc1ccccc1N1CCN(Cc2ccc(OC)c(OC)c2OC)CC1	none
Cc1nc(C/C(=N\N)c2ccc(O)cc2O)cs1	D1 antagonist -31.6
CCOc1ccc(OCc2ccc(C(=O)OCc3ccccn3)o2)cc1	D1 ag 32
O=c1c2oc3ccccc3c2n(Cc2ccccc2F)c(=O)n1Cc1ccco1	none
CC(C)CNC(=O)C1CCCN(C(=O)NCc2ccccc2)C1 (stereo unspecified)	none
CCCCCC(=O)N/N=C/c1cc(Br)c(O)c(OC)c1	D1 antagonist -39
CC(C)(C)NCCCCOc1ccc(F)cc1	none
CSCCC(NC(=O)c1ccco1)C(=O)OC(C)C(=O)NC(=O)NC1CCCCC1 (stereo unspecified)	TRHR agonist 52
CCCCCC(=O)Nc1cccc(S(=O)(=O)NC2=NCCCCC2)c1	none
Cc1c(C(=O)N2CC[C@@H]3CCCC[C@H]3C2)sc2ncnc(NCCc3ccccn3)c12	none (no result: TRHR PAM, D1 ag, D1 antagonist, TRHR agonist, D1 PAM)
CCc1ccccc1NS(=O)(=O)c1ccc(NC(=O)N2CCCC2)cc1	none
Cc1[nH][nH]c(=O)c1C(c1ccc(-c2ccc(Cl)cc2Cl)o1)c1c(C)[nH][nH]c1=O	D1 ag 55 (no result: Glioma ERSR ind)
NC(=O)c1oc2ccccc2c1NC(=O)C1CCCCC1	TRHR PAM 38
N#CC1=C(N)NC(SCc2ccccc2)=C(C#N)C12CCCCC2	D1 antagonist -36.2
O=C1CCCc2ccccc2N1Cc1cccc(F)c1	TRHR PAM 33.9
CCOc1ccc(/C=C/C(O)=C2/C(=O)N(C)C3(C)CC2c2ccccc2O3)cc1OC (stereo unspecified)	none
Cc1ccc(S(=O)(=O)N2CCOC23CCN(C(=O)c2ccc(Cl)cc2Cl)CC3)cc1	TRHR PAM 32
COC(=O)C(=C/C(C)=C/c1cccnc1)C(=O)OC	none
Cc1cc(/C=C2/C(=O)N(C)C(=S)N2C)ccc1N1CCCC1	D1 ag 127.5 (no result: D1 antagonist)
O=S(=O)(NCC1CCCO1)c1ccccc1 (stereo unspecified)	none
O=[N+]([O-])c1ccc(CN2CCN(c3ccc([N+](=O)[O-])cc3)CC2)cc1	none
O=C(Nc1ccc(Cl)cc1)c1ccc2c(=O)n3c(nc2c1)CCCCC3	D1 antagonist -59.2
COc1cccc(CC(=O)N2CCN(c3ccccc3[N+](=O)[O-])CC2)c1	D1 antagonist -39.8
Cc1ccc(C(=O)NCCCNC(=O)c2ccco2)cc1	none
C=CCN(CC(=O)NCc1ccc(OC)cc1)C(=O)c1csnn1	none
Cc1cc(Nc2ccccc2C(=O)O)ccc1Cl	none (no result: TRHR PAM, D1 ag, D1 antagonist, TRHR agonist, D1 PAM)
Cc1ccc(S(=O)(=O)c2c(N)n(Cc3ccco3)c3nc4ccccc4nc23)cc1C	D1 ag 92
COC(=O)c1nn(-c2cccc(C(F)(F)F)c2)c(=O)cc1Sc1ccccn1	TRHR PAM 39
c1ccc2c(c1)nc(NCc1ccc3c(c1)OCO3)n2CCN1CCOCC1	D1 antagonist -30
CCOc1ccc(/C=C/c2cc[n+](C)c3ccccc23)cc1OCC	none (no result: TRHR PAM, D1 ag, D1 antagonist, TRHR agonist, D1 PAM)

Bioassay records from PubChem.
